Reference: PubChem BioAssay AID1159580 (chemical genetic matrix, 2015)
Where “and” joins values, the source holds several entries; their conditions need not be identical. Equal values may be shown once. Out of some 5,500 compounds screened, about 2,000 (36%) were called active. About 18% were inconclusive and are not listed. Cut-off read from the data, not from the text of the source: active = normalized growth mostly below about 0.91 (no sharp cut-off); inconclusive = no clear call, values can overlap the other calls; inactive = mostly above about 0.92. The list shows a part of the results.

Assay: chemical genetic growth profiling, strain panel (AID 1159580);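 note: tested at 20 µM; growth read once vehicle control cultures reached saturation at 30 °C; 1 = growth at the plate median or of vehicle wells; lower values mean less growth of the strain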
Settings: S. cerevisiae deletion strains, growth OD

Measured: normalized growth

CO/N=C(\C(=O)NC1C(=O)N2C(C(=O)O)=C(COC(N)=O)CSC12)c1ccco1 (stereo not drawn)
active: locus YBR021W, strain FUR4, stronger effect = lower value 0.0938 | locus YBR229C, strain ROT2, stronger effect = lower value 0.0259 | locus YCL029C, strain bik1, stronger effect = lower value 0.0647 | locus YDL035C, strain GPR1, stronger effect = lower value 0.0509 | locus YDL074C, strain BRE1, stronger effect = lower value 0.0872 | locus YDL101C, strain DUN1, stronger effect = lower value 0.0518 | locus YDL185W, strain tfp1, stronger effect = lower value 0.0709 | locus YDL192W, strain arf1, stronger effect = lower value 0.0602 | locus YDR101C, strain arx1, stronger effect = lower value 0.0636 | locus YDR162C, strain NBP2, stronger effect = lower value 0.0497 | locus YDR318W, strain mcm21, stronger effect = lower value 0.062 | locus YDR388W, stronger effect = lower value 0.0594 | locus YDR502C, strain sam2, stronger effect = lower value 0.057 | locus YEL061C, strain CIN8, stronger effect = lower value 0.0491 | locus YER110C, stronger effect = lower value 0.0738 | locus YER155C, strain BEM2, stronger effect = lower value 0.0713 | locus YER167W, strain BCK2, stronger effect = lower value 0.0538 | locus YGL078C, strain dbp3, stronger effect = lower value 0.387 | locus YGL086W, strain mad1, stronger effect = lower value 0.0523 | locus YGL248W, strain PDE1, stronger effect = lower value 0.0434 | locus YGR135W, strain pre9, stronger effect = lower value 0.0617 | locus YGR252W, strain gcn5, stronger effect = lower value 0.126 | locus YHR079C, strain IRE1 (second series), stronger effect = lower value 0.0616 | locus YHR094C, strain hxt1, stronger effect = lower value 0.0582 | locus YHR129C, strain ARP1, stronger effect = lower value 0.056 | locus YHR200W, strain rpn10, stronger effect = lower value 0.0599 | locus YIL066C, strain RNR3, stronger effect = lower value 0.0444 | locus YIL073C, strain SPO22, stronger effect = lower value 0.121 | locus YIL125W, strain kgd1, stronger effect = lower value 0.161 | locus YIR030C, strain dcg1, stronger effect = lower value 0.0751 | locus YJL134W, strain LCB3, stronger effect = lower value 0.0455 | locus YJL168C, strain set2, stronger effect = lower value 0.0569 | locus YJL187C, strain SWE1 (second series), stronger effect = lower value 0.0486 | locus YJR043C, strain POL32, stronger effect = lower value 0.0695 | locus YKL009W, strain mrt4, stronger effect = lower value 0.311 | locus YKL068W, stronger effect = lower value 0.575 | locus YKL085W, strain MDH1 (second series), stronger effect = lower value 0.0978 | locus YKL085W, strain MDH1, stronger effect = lower value 0.0978 | locus YKL190W, strain CNB1, stronger effect = lower value 0.0476 | locus YKR001C, strain vps1, stronger effect = lower value 0.0619 | locus YLR039C, strain RIC1, stronger effect = lower value 0.0948 | locus YLR058C, strain SHM2, stronger effect = lower value 0.0436 | locus YLR102C, strain apc9, stronger effect = lower value 0.0609 | locus YLR262C, strain YPT6, stronger effect = lower value 0.107 | locus YLR268W, strain sec22, stronger effect = lower value 0.0592 | locus YLR330W, strain CHS5, stronger effect = lower value 0.053 | locus YLR342W, strain FKS1 (second series), stronger effect = lower value 0.0595 | locus YLR371W, strain rom2, stronger effect = lower value 0.0612 | locus YLR418C, strain cdc73, stronger effect = lower value 0.096 | locus YML016C, strain PPZ1, stronger effect = lower value 0.0484 | locus YML032C, strain rad52, stronger effect = lower value 0.0647 | locus YML124C, strain tub3, stronger effect = lower value 0.0613 | locus YMR078C, strain ctf18, stronger effect = lower value 0.0716 | locus YMR223W, strain ubp8, stronger effect = lower value 0.0609 | locus YMR263W, strain SAP30, stronger effect = lower value 0.0627 | locus YMR307W, strain GAS1, stronger effect = lower value 0.13 | locus YNL067W, strain RPL9B, stronger effect = lower value 0.0518 | locus YNL233W, strain BNI4, stronger effect = lower value 0.061 | locus YNL250W, strain rad50, stronger effect = lower value 0.297 | locus YNL271C, strain bni1, stronger effect = lower value 0.224 | locus YNL298W, strain CLA4, stronger effect = lower value 0.235 | locus YNL307C, strain MCK1, stronger effect = lower value 0.0668 | locus YNL322C, strain KRE1, stronger effect = lower value 0.0494 | locus YNR052C, strain pop2, stronger effect = lower value 0.0644 | locus YOL012C, strain htz1 0.173 | locus YOL147C, strain pex11, stronger effect = lower value 0.0578 | locus YOR061W, strain CKA2, stronger effect = lower value 0.0318 | locus YOR069W, strain VPS5, stronger effect = lower value 0.0536 | locus YOR136W, strain idh2, stronger effect = lower value 0.067 | locus YOR144C, strain elg1, stronger effect = lower value 0.0595 | locus YOR184W, strain ser1, stronger effect = lower value 0.062 | locus YOR316C, strain cot1, stronger effect = lower value 0.0579 | locus YPR119W, strain clb2, stronger effect = lower value 0.0597 | locus YPR141C, strain kar3, stronger effect = lower value 0.56 | locus YPR163C, strain tif3, stronger effect = lower value 0.0674 | locus YPR167C, strain met16, stronger effect = lower value 0.0656 | strain wtn01, stronger effect = lower value 0.0569
0.0514 (active) and 1.05 (inactive): locus YHR030C, strain SLT2, stronger effect = lower value
0.0608 (active) and 1.03 (inactive): locus YJL095W, strain BCK1, stronger effect = lower value
inactive: locus YAL021C, strain ccr4, stronger effect = lower value 0.988 | locus YAL026C, strain drs2, stronger effect = lower value 0.984 | locus YAL030W, strain snc1, stronger effect = lower value 0.977 | locus YBL061C, strain skt5, stronger effect = lower value 0.967 | locus YBR009C, strain hhf1, stronger effect = lower value 0.985 | locus YBR023C, strain chs3, stronger effect = lower value 0.964 | locus YBR171W, strain sec66, stronger effect = lower value 0.958 | locus YBR231C, strain swc5, stronger effect = lower value 0.971 | locus YBR279W, strain paf1, stronger effect = lower value 0.975 | locus YCL011C, strain gbp2, stronger effect = lower value 0.968 | locus YCL016C, strain dcc1, stronger effect = lower value 0.969 | locus YCL061C, strain MRC1, stronger effect = lower value 0.969 | locus YCL069W, strain vba3, stronger effect = lower value 0.977 | locus YCR088W, strain abp1, stronger effect = lower value 0.975 | locus YDL005C, strain med2, stronger effect = lower value 0.969 | locus YDL040C, strain nat1, stronger effect = lower value 0.981 | locus YDR001C, strain nth1, stronger effect = lower value 0.976 | locus YDR069C, strain doa4, stronger effect = lower value 0.988 | locus YDR137W, strain rgp1, stronger effect = lower value 0.945 | locus YDR159W, strain sac3, stronger effect = lower value 0.99 | locus YDR195W, strain ref2 1 | locus YDR297W, strain sur2, stronger effect = lower value 0.972 | locus YDR334W, strain swr1, stronger effect = lower value 0.966 | locus YDR335W, strain msn5, stronger effect = lower value 0.975 | locus YDR392W, strain spt3, stronger effect = lower value 0.894 | locus YEL003W, strain gim4, stronger effect = lower value 0.997 | locus YEL037C, strain rad23, stronger effect = lower value 0.967 | locus YEL061C, strain CIN8 (second series), stronger effect = lower value 0.976 | locus YER015W, strain faa2, stronger effect = lower value 0.968 | locus YER016W, strain bim1, stronger effect = lower value 0.992 | locus YER111C, strain swi4, stronger effect = lower value 0.976 | locus YER155C, strain BEM2 (second series), stronger effect = lower value 0.969 | locus YFR010W, strain ubp6, stronger effect = lower value 0.966 | locus YGL167C, strain pmr1, stronger effect = lower value 0.96 | locus YGL173C, strain kem1, stronger effect = lower value 0.969 | locus YGL227W, strain vid30, stronger effect = lower value 0.978 | locus YGL240W, strain doc1, stronger effect = lower value 0.989 | locus YGL253W, strain hxk2, stronger effect = lower value 0.99 | locus YHR013C, strain ard1, stronger effect = lower value 0.964 | locus YHR027C, strain rpn1, stronger effect = lower value 0.978 | locus YHR079C, strain IRE1, stronger effect = lower value 1.08 | locus YHR142W, strain chs7, stronger effect = lower value 0.926 | locus YJL092W, strain hpr5, stronger effect = lower value 0.98 | locus YJL095W, strain BCK1 (second series), stronger effect = lower value 0.98 | locus YJL115W, strain asf1, stronger effect = lower value 0.983 | locus YJL129C, strain trk1, stronger effect = lower value 0.971 | locus YJL154C, strain vps35, stronger effect = lower value 0.971 | locus YJL164C, strain tpk1, stronger effect = lower value 0.977 | locus YJL166W, strain qcr8, stronger effect = lower value 0.962 | locus YJL187C, strain SWE1, stronger effect = lower value 0.971 | locus YJR066W, strain TOR1, stronger effect = lower value 0.972 | locus YKL160W, strain elf1, stronger effect = lower value 0.961 | locus YKR026C, strain gcn3, stronger effect = lower value 0.98 | locus YKR091W, strain srl3, stronger effect = lower value 0.98 | locus YLL001W, strain dnm1, stronger effect = lower value 0.944 | locus YLL026W, stronger effect = lower value 0.991 | locus YLL041C, strain sdh2, stronger effect = lower value 0.971 | locus YLR027C, strain aat2, stronger effect = lower value 0.981 | locus YLR113W, strain HOG1, stronger effect = lower value 1.07 | locus YLR221C, strain rsa3, stronger effect = lower value 0.956 | locus YLR258W, strain gsy2, stronger effect = lower value 0.975 | locus YLR262C, strain YPT6 (second series), stronger effect = lower value 0.967 | locus YLR320W, strain mms22, stronger effect = lower value 0.93 | locus YLR342W, strain FKS1, stronger effect = lower value 0.972 | locus YLR357W, strain rsc2, stronger effect = lower value 0.963 | locus YLR370C, strain arc18, stronger effect = lower value 0.963 | locus YLR384C, strain iki3, stronger effect = lower value 0.968 | locus YML120C, strain ndi1, stronger effect = lower value 0.965 | locus YMR058W, strain fet3, stronger effect = lower value 0.968 | locus YMR125W, strain sto1, stronger effect = lower value 0.979 | locus YMR129W, stronger effect = lower value 0.983 | locus YMR205C, strain PFK2, stronger effect = lower value 0.949 | locus YMR231W, strain pep5, stronger effect = lower value 0.968 | locus YNL071W, strain lat1, stronger effect = lower value 0.974 | locus YNL183C, strain NPR1, stronger effect = lower value 0.966 | locus YNL209W, strain ssb2, stronger effect = lower value 0.985 | locus YNL248C, strain rpa49, stronger effect = lower value 0.966 | locus YNL322C, strain KRE1 (second series), stronger effect = lower value 0.969 | locus YNR049C, strain mso1, stronger effect = lower value 0.978 | locus YOR001W, strain rrp6, stronger effect = lower value 0.984 | locus YOR070C, strain gyp1, stronger effect = lower value 0.988 | locus YOR080W, strain dia2, stronger effect = lower value 0.986 | locus YOR083W, strain WHI5, stronger effect = lower value 0.953 | locus YOR106W, strain vam3, stronger effect = lower value 0.951 | locus YOR231W, strain MKK1, stronger effect = lower value 1.06 | locus YOR265W, strain rbl2, stronger effect = lower value 0.991 | locus YOR270C, strain vph1, stronger effect = lower value 0.96 | locus YOR290C, strain snf2, stronger effect = lower value 0.958 | locus YPL051W, strain arl3, stronger effect = lower value 0.97 | locus YPL078C, strain atp4, stronger effect = lower value 0.957 | locus YPL106C, strain sse1, stronger effect = lower value 0.941 | locus YPL240C, strain hsp82, stronger effect = lower value 0.982 | locus YPL256C, strain CLN2, stronger effect = lower value 1.07

CO/N=C(/C(=O)N[C@@H]1C(=O)N2C(C(=O)O)=C(CSc3nc(=O)c(O)nn3C)CSC12)c1csc(N)n1 (stereo partly drawn)
inactive: locus YAL013W, strain DEP1, stronger effect = lower value 1 | locus YAL040C, strain CLN3, stronger effect = lower value 1 | locus YCL061C, strain MRC1 (second series), stronger effect = lower value 1 | locus YER002W, strain NOP16, stronger effect = lower value 1.01 | locus YGR078C, strain PAC10, stronger effect = lower value 1.01 | locus YJR075W, strain HOC1, stronger effect = lower value 1 | locus YNL175C, strain NOP13, stronger effect = lower value 1.01 | locus YNL197C, strain WHI3, stronger effect = lower value 1.01 | locus YNL224C, strain SQS1, stronger effect = lower value 1 | locus YOR083W, strain WHI5 (second series), stronger effect = lower value 1 | locus YPL055C, strain LGE1, stronger effect = lower value 1.01
